{"source": "PubChem BioAssay AID1159580", "about": "(chemical genetic matrix, 2015)", "experiment": "chemical genetic growth profiling, strain panel (AID 1159580);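 also: tested at 20 µM; growth read once vehicle control cultures reached saturation at 30 °C; 1 = growth at the plate median or of vehicle wells; lower values mean less growth of the strain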", "details": "S. cerevisiae deletion strains, growth OD", "note": "Values joined by “and” are separate entries in the source; they are usually repeats but may differ in a detail not shown here. Equal entries are not always repeated. The campaign covered roughly 5,500 compounds. About 2,000 (36%) were called active. Not shown: some 18% with an inconclusive outcome. Rule as the data show it: active = normalized growth mostly below about 0.91 (no sharp cut-off); inconclusive = no clear call, values can overlap the other calls; inactive = mostly above about 0.92. This is one part of the list.", "data": [{"compound": "C=C1C(=O)O[C@@H]2C3O[C@]3(C)CC/C=C(\\C)CC[C@@H]12", "note": "(stereo partly specified)", "values": [{"measurement": "normalized growth", "setting": "locus YAL013W, strain DEP1, stronger effect = lower value", "value": "0.878 (active)"}, {"measurement": "normalized growth", "setting": "locus YAL021C, strain ccr4, stronger effect = lower value", "value": "0.967 (inactive)"}, {"measurement": "normalized growth", "setting": "locus YAL026C, strain drs2, stronger effect = lower value", "value": "0.914 (inactive)"}, {"measurement": "normalized growth", "setting": "locus YAL030W, strain snc1, stronger effect = lower value", "value": "0.983 (inactive)"}, {"measurement": "normalized growth", "setting": "locus YBL061C, strain skt5, stronger effect = lower value", "value": "1.01 (inactive)"}, {"measurement": "normalized growth", "setting": "locus YBR009C, strain hhf1, stronger effect = lower value", "value": "0.977 (inactive)"}, {"measurement": "normalized growth", "setting": "locus YBR021W, strain FUR4, stronger effect = lower value", "value": "1.06 (inactive)"}, {"measurement": "normalized growth", "setting": "locus YBR023C, strain chs3, stronger effect = lower value", "value": "0.964 (inactive)"}, {"measurement": "normalized growth", "setting": "locus YBR171W, strain sec66, stronger effect = lower value", "value": "0.975 (inactive)"}, {"measurement": "normalized growth", "setting": "locus YBR229C, strain ROT2, stronger effect = lower value", "value": "0.941 (inactive)"}, {"measurement": "normalized growth", "setting": "locus YBR231C, strain swc5, stronger effect = lower value", "value": "1.01 (inactive)"}, {"measurement": "normalized growth", "setting": "locus YBR279W, strain paf1, stronger effect = lower value", "value": "0.948 (inactive)"}, {"measurement": "normalized growth", "setting": "locus YCL011C, strain gbp2, stronger effect = lower value", "value": "0.978 (inactive)"}, {"measurement": "normalized growth", "setting": "locus YCL016C, strain dcc1, stronger effect = lower value", "value": "0.946 (inactive)"}, {"measurement": "normalized growth", "setting": "locus YCL029C, strain bik1, stronger effect = lower value", "value": "0.905 (active)"}, {"measurement": "normalized growth", "setting": "locus YCL069W, strain vba3, stronger effect = lower value", "value": "1 (inactive)"}, {"measurement": "normalized growth", "setting": "locus YCR088W, strain abp1, stronger effect = lower value", "value": "0.983 (inactive)"}, {"measurement": "normalized growth", "setting": "locus YDL005C, strain med2, stronger effect = lower value", "value": "0.989 (inactive)"}, {"measurement": "normalized growth", "setting": "locus YDL035C, strain GPR1, stronger effect = lower value", "value": "0.838 (active)"}, {"measurement": "normalized growth", "setting": "locus YDL040C, strain nat1, stronger effect = lower value", "value": "0.993 (inactive)"}, {"measurement": "normalized growth", "setting": "locus YDL074C, strain BRE1, stronger effect = lower value", "value": "0.671 (active)"}, {"measurement": "normalized growth", "setting": "locus YDL101C, strain DUN1, stronger effect = lower value", "value": "0.87 (active)"}, {"measurement": "normalized growth", "setting": "locus YDL134C, strain PPH21, stronger effect = lower value", "value": "0.903 (inactive)"}, {"measurement": "normalized growth", "setting": "locus YDL185W, strain tfp1, stronger effect = lower value", "value": "0.913 (inactive)"}, {"measurement": "normalized growth", "setting": "locus YDL192W, strain arf1, stronger effect = lower value", "value": "0.729 (active)"}, {"measurement": "normalized growth", "setting": "locus YDR001C, strain nth1, stronger effect = lower value", "value": "0.997 (inactive)"}, {"measurement": "normalized growth", "setting": "locus YDR069C, strain doa4, stronger effect = lower value", "value": "0.981 (inactive)"}, {"measurement": "normalized growth", "setting": "locus YDR101C, strain arx1, stronger effect = lower value", "value": "0.864 (active)"}, {"measurement": "normalized growth", "setting": "locus YDR137W, strain rgp1, stronger effect = lower value", "value": "0.556 (active)"}, {"measurement": "normalized growth", "setting": "locus YDR150W, strain NUM1, stronger effect = lower value", "value": "0.917 (inactive)"}, {"measurement": "normalized growth", "setting": "locus YDR159W, strain sac3, stronger effect = lower value", "value": "1.02 (inactive)"}, {"measurement": "normalized growth", "setting": "locus YDR162C, strain NBP2, stronger effect = lower value", "value": "0.455 (active)"}, {"measurement": "normalized growth", "setting": "locus YDR195W, strain ref2", "value": "1.06 (inactive)"}, {"measurement": "normalized growth", "setting": "locus YDR297W, strain sur2, stronger effect = lower value", "value": "0.998 (inactive)"}, {"measurement": "normalized growth", "setting": "locus YDR318W, strain mcm21, stronger effect = lower value", "value": "0.739 (active)"}, {"measurement": "normalized growth", "setting": "locus YDR334W, strain swr1, stronger effect = lower value", "value": "0.987 (inactive)"}, {"measurement": "normalized growth", "setting": "locus YDR335W, strain msn5, stronger effect = lower value", "value": "0.976 (inactive)"}, {"measurement": "normalized growth", "setting": "locus YDR388W, stronger effect = lower value", "value": "0.901 (active)"}, {"measurement": "normalized growth", "setting": "locus YDR392W, strain spt3, stronger effect = lower value", "value": "0.532 (active)"}, {"measurement": "normalized growth", "setting": "locus YDR502C, strain sam2, stronger effect = lower value", "value": "0.818 (active)"}, {"measurement": "normalized growth", "setting": "locus YEL003W, strain gim4, stronger effect = lower value", "value": "0.973 (inactive)"}, {"measurement": "normalized growth", "setting": "locus YEL037C, strain rad23, stronger effect = lower value", "value": "0.992 (inactive)"}, {"measurement": "normalized growth", "setting": "locus YEL061C, strain CIN8 (second series), stronger effect = lower value", "value": "1 (inactive)"}, {"measurement": "normalized growth", "setting": "locus YEL061C, strain CIN8, stronger effect = lower value", "value": "0.86 (active)"}, {"measurement": "normalized growth", "setting": "locus YER015W, strain faa2, stronger effect = lower value", "value": "0.993 (inactive)"}, {"measurement": "normalized growth", "setting": "locus YER016W, strain bim1, stronger effect = lower value", "value": "0.997 (inactive)"}, {"measurement": "normalized growth", "setting": "locus YER110C, stronger effect = lower value", "value": "0.879 (active)"}, {"measurement": "normalized growth", "setting": "locus YER111C, strain swi4, stronger effect = lower value", "value": "0.992 (inactive)"}, {"measurement": "normalized growth", "setting": "locus YER155C, strain BEM2 (second series), stronger effect = lower value", "value": "0.888 (inactive)"}, {"measurement": "normalized growth", "setting": "locus YER155C, strain BEM2, stronger effect = lower value", "value": "0.798 (active)"}, {"measurement": "normalized growth", "setting": "locus YER167W, strain BCK2, stronger effect = lower value", "value": "0.694 (active)"}, {"measurement": "normalized growth", "setting": "locus YFR010W, strain ubp6, stronger effect = lower value", "value": "0.992 (inactive)"}, {"measurement": "normalized growth", "setting": "locus YGL078C, strain dbp3, stronger effect = lower value", "value": "0.937 (inactive)"}, {"measurement": "normalized growth", "setting": "locus YGL086W, strain mad1, stronger effect = lower value", "value": "0.792 (active)"}, {"measurement": "normalized growth", "setting": "locus YGL167C, strain pmr1, stronger effect = lower value", "value": "0.97 (inactive)"}, {"measurement": "normalized growth", "setting": "locus YGL173C, strain kem1, stronger effect = lower value", "value": "0.956 (inactive)"}, {"measurement": "normalized growth", "setting": "locus YGL227W, strain vid30, stronger effect = lower value", "value": "0.999 (inactive)"}, {"measurement": "normalized growth", "setting": "locus YGL240W, strain doc1, stronger effect = lower value", "value": "0.962 (inactive)"}, {"measurement": "normalized growth", "setting": "locus YGL248W, strain PDE1, stronger effect = lower value", "value": "0.879 (active)"}, {"measurement": "normalized growth", "setting": "locus YGL253W, strain hxk2, stronger effect = lower value", "value": "0.963 (inactive)"}, {"measurement": "normalized growth", "setting": "locus YGR078C, strain PAC10, stronger effect = lower value", "value": "0.695 (active)"}, {"measurement": "normalized growth", "setting": "locus YGR135W, strain pre9, stronger effect = lower value", "value": "0.749 (active)"}, {"measurement": "normalized growth", "setting": "locus YGR229C, strain SMI1, stronger effect = lower value", "value": "0.396 (active)"}, {"measurement": "normalized growth", "setting": "locus YGR252W, strain gcn5, stronger effect = lower value", "value": "0.771 (inactive)"}, {"measurement": "normalized growth", "setting": "locus YHR013C, strain ard1, stronger effect = lower value", "value": "0.894 (inactive)"}, {"measurement": "normalized growth", "setting": "locus YHR027C, strain rpn1, stronger effect = lower value", "value": "0.991 (inactive)"}, {"measurement": "normalized growth", "setting": "locus YHR030C, strain SLT2, stronger effect = lower value", "value": "0.722 (active) and 0.968 (inactive)"}, {"measurement": "normalized growth", "setting": "locus YHR079C, strain IRE1 (second series), stronger effect = lower value", "value": "0.861 (active)"}, {"measurement": "normalized growth", "setting": "locus YHR079C, strain IRE1, stronger effect = lower value", "value": "0.966 (inactive)"}, {"measurement": "normalized growth", "setting": "locus YHR094C, strain hxt1, stronger effect = lower value", "value": "0.934 (inactive)"}, {"measurement": "normalized growth", "setting": "locus YHR129C, strain ARP1, stronger effect = lower value", "value": "0.801 (active)"}, {"measurement": "normalized growth", "setting": "locus YHR142W, strain chs7, stronger effect = lower value", "value": "0.962 (inactive)"}, {"measurement": "normalized growth", "setting": "locus YHR200W, strain rpn10, stronger effect = lower value", "value": "0.924 (inactive)"}, {"measurement": "normalized growth", "setting": "locus YIL066C, strain RNR3, stronger effect = lower value", "value": "0.7 (active)"}, {"measurement": "normalized growth", "setting": "locus YIL073C, strain SPO22, stronger effect = lower value", "value": "0.588 (active)"}, {"measurement": "normalized growth", "setting": "locus YIL125W, strain kgd1, stronger effect = lower value", "value": "0.937 (inactive)"}, {"measurement": "normalized growth", "setting": "locus YIR030C, strain dcg1, stronger effect = lower value", "value": "0.912 (active)"}, {"measurement": "normalized growth", "setting": "locus YJL092W, strain hpr5, stronger effect = lower value", "value": "0.987 (inactive)"}, {"measurement": "normalized growth", "setting": "locus YJL095W, strain BCK1 (second series), stronger effect = lower value", "value": "0.976 (inactive)"}, {"measurement": "normalized growth", "setting": "locus YJL095W, strain BCK1, stronger effect = lower value", "value": "0.446 (active) and 0.99 (inactive)"}, {"measurement": "normalized growth", "setting": "locus YJL115W, strain asf1, stronger effect = lower value", "value": "0.991 (inactive)"}, {"measurement": "normalized growth", "setting": "locus YJL129C, strain trk1, stronger effect = lower value", "value": "1 (inactive)"}, {"measurement": "normalized growth", "setting": "locus YJL134W, strain LCB3, stronger effect = lower value", "value": "0.943 (inactive)"}, {"measurement": "normalized growth", "setting": "locus YJL154C, strain vps35, stronger effect = lower value", "value": "0.998 (inactive)"}, {"measurement": "normalized growth", "setting": "locus YJL164C, strain tpk1, stronger effect = lower value", "value": "0.95 (inactive)"}, {"measurement": "normalized growth", "setting": "locus YJL166W, strain qcr8, stronger effect = lower value", "value": "0.961 (inactive)"}, {"measurement": "normalized growth", "setting": "locus YJL168C, strain set2, stronger effect = lower value", "value": "0.914 (active)"}, {"measurement": "normalized growth", "setting": "locus YJL187C, strain SWE1 (second series), stronger effect = lower value", "value": "0.866 (active)"}, {"measurement": "normalized growth", "setting": "locus YJL187C, strain SWE1, stronger effect = lower value", "value": "0.963 (inactive)"}, {"measurement": "normalized growth", "setting": "locus YJR043C, strain POL32, stronger effect = lower value", "value": "0.752 (active)"}, {"measurement": "normalized growth", "setting": "locus YJR066W, strain TOR1, stronger effect = lower value", "value": "0.937 (inactive)"}]}]}
